PubChem BioAssay AID1159580 (chemical genetic matrix, 2015)
The whole screen tested about 5,500 compounds, of which about 2,000 (36%) were called active. Inconclusive results (about 18%) are left out. Cut-off read from the data, not from the text of the source: active = normalized growth mostly below about 0.91 (no sharp cut-off); inconclusive = no clear call, values can overlap the other calls; inactive = mostly above about 0.92. The list shows a part of the results.

Assay: chemical genetic growth profiling, strain panel (AID 1159580);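 note: tested at 20 µM; growth read once vehicle control cultures reached saturation at 30 °C; 1 = growth at the plate median or of vehicle wells; lower values mean less growth of the strain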
Conditions: S. cerevisiae deletion strains, growth OD

Measured: normalized growth

CCOCN(C(=O)CCl)c1c(C)cccc1CC
inactive: locus YAL013W, strain DEP1, active compounds read low 0.995 | locus YAL021C, strain ccr4, active compounds read low 0.988 | locus YAL026C, strain drs2, active compounds read low 0.998 | locus YAL030W, strain snc1, active compounds read low 0.992 | locus YBL061C, strain skt5, active compounds read low 0.994 | locus YBR009C, strain hhf1, active compounds read low 0.994 | locus YBR021W, strain FUR4, active compounds read low 1.01 | locus YBR023C, strain chs3, active compounds read low 0.98 | locus YBR171W, strain sec66, active compounds read low 0.971 | locus YBR229C, strain ROT2, active compounds read low 0.992 | locus YBR231C, strain swc5, active compounds read low 0.989 | locus YBR279W, strain paf1, active compounds read low 0.999 | locus YCL011C, strain gbp2, active compounds read low 0.998 | locus YCL016C, strain dcc1, active compounds read low 0.991 | locus YCL029C, strain bik1, active compounds read low 0.976 | locus YCL061C, strain MRC1, active compounds read low 0.98 | locus YCL069W, strain vba3, active compounds read low 0.992 | locus YCR088W, strain abp1, active compounds read low 0.984 | locus YDL005C, strain med2, active compounds read low 0.982 | locus YDL035C, strain GPR1, active compounds read low 0.99 | locus YDL040C, strain nat1, active compounds read low 1 | locus YDL074C, strain BRE1, active compounds read low 1.03 | locus YDL101C, strain DUN1, active compounds read low 0.983 | locus YDL134C, strain PPH21, active compounds read low 0.995 | locus YDL185W, strain tfp1, active compounds read low 0.967 | locus YDL192W, strain arf1, active compounds read low 0.979 | locus YDR001C, strain nth1, active compounds read low 0.991 | locus YDR069C, strain doa4, active compounds read low 0.987 | locus YDR101C, strain arx1, active compounds read low 0.98 | locus YDR137W, strain rgp1, active compounds read low 0.975 | locus YDR150W, strain NUM1, active compounds read low 0.954 | locus YDR159W, strain sac3, active compounds read low 0.959 | locus YDR162C, strain NBP2, active compounds read low 1 | locus YDR195W, strain ref2 0.982 | locus YDR297W, strain sur2, active compounds read low 0.986 | locus YDR318W, strain mcm21, active compounds read low 0.985 | locus YDR334W, strain swr1, active compounds read low 0.986 | locus YDR335W, strain msn5, active compounds read low 0.998 | locus YDR388W, active compounds read low 0.978 | locus YDR392W, strain spt3, active compounds read low 0.975 | locus YDR502C, strain sam2, active compounds read low 0.974 | locus YEL003W, strain gim4, active compounds read low 0.996 | locus YEL037C, strain rad23, active compounds read low 0.994 | locus YEL061C, strain CIN8 (second series), active compounds read low 0.994 | locus YEL061C, strain CIN8, active compounds read low 0.991 | locus YER015W, strain faa2, active compounds read low 0.993 | locus YER016W, strain bim1, active compounds read low 0.994 | locus YER110C, active compounds read low 0.978 | locus YER111C, strain swi4, active compounds read low 0.997 | locus YER155C, strain BEM2 (second series), active compounds read low 0.972 | locus YER155C, strain BEM2, active compounds read low 0.993 | locus YER167W, strain BCK2, active compounds read low 0.995 | locus YFR010W, strain ubp6, active compounds read low 0.992 | locus YGL078C, strain dbp3, active compounds read low 0.979 | locus YGL086W, strain mad1, active compounds read low 0.983 | locus YGL167C, strain pmr1, active compounds read low 0.985 | locus YGL173C, strain kem1, active compounds read low 0.976 | locus YGL227W, strain vid30, active compounds read low 0.983 | locus YGL240W, strain doc1, active compounds read low 0.985 | locus YGL248W, strain PDE1, active compounds read low 0.981 | locus YGL253W, strain hxk2, active compounds read low 0.981 | locus YGR078C, strain PAC10, active compounds read low 1 | locus YGR135W, strain pre9, active compounds read low 0.982 | locus YGR229C, strain SMI1, active compounds read low 1.01 | locus YGR252W, strain gcn5, active compounds read low 1.04 | locus YHR013C, strain ard1, active compounds read low 0.988 | locus YHR027C, strain rpn1, active compounds read low 0.98 | locus YHR030C, strain SLT2, active compounds read low 0.982 | locus YHR079C, strain IRE1 (second series), active compounds read low 0.979 | locus YHR094C, strain hxt1, active compounds read low 0.968 | locus YHR129C, strain ARP1, active compounds read low 0.963 | locus YHR142W, strain chs7, active compounds read low 1.04 | locus YHR200W, strain rpn10, active compounds read low 0.988 | locus YIL066C, strain RNR3, active compounds read low 0.976 | locus YIL073C, strain SPO22, active compounds read low 0.856 | locus YIL125W, strain kgd1, active compounds read low 0.997 | locus YIR030C, strain dcg1, active compounds read low 0.972 | locus YJL092W, strain hpr5, active compounds read low 0.985 | locus YJL095W, strain BCK1 (second series), active compounds read low 0.996 | locus YJL095W, strain BCK1, active compounds read low 1 | locus YJL115W, strain asf1, active compounds read low 0.976 | locus YJL129C, strain trk1, active compounds read low 1.01 | locus YJL134W, strain LCB3, active compounds read low 0.987 | locus YJL154C, strain vps35, active compounds read low 0.979 | locus YJL164C, strain tpk1, active compounds read low 0.994 | locus YJL166W, strain qcr8, active compounds read low 0.991 | locus YJL168C, strain set2, active compounds read low 0.984 | locus YJL187C, strain SWE1 (second series), active compounds read low 0.979 | locus YJL187C, strain SWE1, active compounds read low 0.988
